# Screens (PubChem)
# An excerpt weighted towards active compounds, which were near 13% of everything screened.
# HCV inh – inhibitors of hepatitis C virus infection | Huh7.5.1 HCVcc-Cre infection, luciferase reporter, 44 h | Potency, µM (titrated, usually from 41.8 µM), for the others: at the highest dose activity change, negative = inhibition, actives largely listed as inhibitors | hit rate 3.4% among 340,000; also: potency is read from the fitted curve at half-maximal effect
#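 HCVcc-Cre virus at an moi near 0.5 was added right after compound to cells cultured 4 h from seeding (1,000 cells/well). Luciferase activity was determined 44 h later, 15 min after substrate addition at RT.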
# HCMV inh – blocks human cytomegalovirus replication | hit rate 4.5% among 410,000 | AID 1259415 | activity change, negative = inhibition, % at 57.5 µM | HFF cells, HCMV-luciferase reporter, 72 h; stronger effect = lower value; in the data active = activity change below about -60%; inconclusive = no clear call, values can overlap the other calls; inactive = above about -39%
#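 Inhibition of viral replication was scored as loss of reporter luminescence in HFFs infected with HCMV-luciferase (MOI 1 PFU/cell) for 72 h; compounds tested at 2 doses, normalized to buffer and Salinomycin controls.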
# Pf growth 96h – P. falciparum growth inhibition at 96 hours. Potency, µM (doses to about 28.7 µM), for the others: at the top dose activity change, negative = inhibition, actives largely listed as inhibitors. P. falciparum luciferase reporter growth, 96 h. hit rate 6.9% among 320,000. AID 504834; also: potency is read from the fitted curve at half-maximal effect
#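 P. falciparum expressing integrated firefly luciferase grown in erythrocytes (2% hematocrit, 0.05% parasitemia final) with compounds for 96 hours at 37 C, 5% CO2. Growth inhibition read as loss of luminescence after adding luciferase detection reagent.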
# Pf growth 48h – P. falciparum growth inhibition at 48 hours (one generation). Potency, µM (titrated, usually from 28.7 µM), for inactives: top-dose activity change, negative = inhibition, usual class: inhibitors. AID 504832. hit rate 5.9% among 310,000. P. falciparum luciferase growth in erythrocytes, 48 h; also: potency is read from the fitted curve at half-maximal effect
#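 Luminescence readout; reporter = integrated firefly luciferase in P. falciparum. RBC culture at 2% hematocrit, 0.1% parasitemia final, 37 C/5% CO2; decreased signal taken as growth inhibition.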
# An asterisk follows results filed as active; ? = inconclusive; · = not tested or not shown. Unless noted, calls follow the shape of the dose curve; as a rule, active = well fitted inhibition curve with a large enough effect; inconclusive = small, poorly fitted or top-dose-only effect, or another doubt; inactive = no such curve, though single readings can be large or run the other way. % is scaled to controls: 0 for no effect and ±100 for the full control effect.
SMILES,HCV inh,HCMV inh,Pf growth 96h,Pf growth 48h
CC(=O)c1cccc(NC(=S)NCCC2=CCCCC2)c1,11µM*,?,132%,-5%
c1ccc(N=NC2=NN(c3ccccc3)CS2)cc1,·,74,·,·
CSC(=NC#N)N1CCN(c2ccccc2)CC1,19%,?,2%,45%
COc1ccc(CCNC(=O)C2(C)CCC(=O)N2CCC(C)C)cc1OC (configuration not stated),-3%,-100*,-28%,7%
Cc1cc(C(=O)CN2C(=O)NC3(CCCc4sccc43)C2=O)c(C)n1-c1ccccc1 (configuration not stated),?,16,?,?
Cc1ccc(S(=O)(=O)N2CCCCC2)cc1NC(=O)Cc1c[nH]c2ccccc12,?,13,5.2µM*,?
O=c1c2oc3ccccc3c2n(Cc2ccccc2F)c(=O)n1Cc1ccco1,·,1,·,·
Oc1ccc(COC2CCCC2)c2cccnc12,·,·,8.3µM*,1.3µM*
CCOC(=O)CNC(c1ccccc1)c1cc(Br)ccc1NC(=O)c1cccc(Cl)c1 (configuration not stated),·,-29,·,·
CCOCCCNC(=O)c1ccc2nc(-c3ccc(OC)c(OC)c3)c(-c3ccc(OC)c(OC)c3)nc2c1,?,51,14%,3.7µM*
CC(C)CCn1c(=O)c2sccc2n2c(CCCC(=O)N3CCN(c4ccccn4)CC3)nnc12,-23%,-9,?,?
CC1=C(C(=O)Nc2cccnc2)C(c2ccc(F)cc2)n2nc(SCc3ccccc3)nc2N1 (configuration not stated),·,-14,·,·
Cc1ccc(COCCN2CCN(S(=O)(=O)c3ccccc3)CCC2=O)cc1,2%,-30,-7%,63%
Cn1cc(-c2cc3n(n2)CCC(=O)N3CCCC(=O)Nc2ccccc2Cl)c2ccccc21,·,-62*,·,·
COc1ccc(Cl)cc1-c1cc(C(=O)NCc2ccccc2)[nH]n1,·,82,·,·
CCn1c(C)cc(C=C2C(=O)c3ccccc3C2=O)c1C,?,32,5%,-81%
Cc1cccc(-n2c(C)cc(/C=N/n3cnnc3)c2C)c1,-11%,-31,?,0%
O=S(=O)(Nc1cc(C(F)(F)F)ccc1N1CCOCC1)c1ccccc1,-11%,-9,?,?
Cc1cc(NC(=O)c2ccccc2F)cc(C)c1OCC(=O)N1CCOCC1,-2%,-98*,12%,34%
NC(=O)C1CCN(c2nc(-c3ccccc3F)cs2)CC1,·,111,?,?
COc1ccc(C(=O)N/N=C/C23CC[C@@H](O)CC2(O)CC[C@@H]2[C@@H]3CCC3(C)C(C4=CC(=O)OC4)CCC23O)cc1 (some centres not stated),3%,-82*,-3%,-18%
Cc1cc(C)c(-c2csc(-c3cc4ccccc4oc3=O)n2)cc1C,·,7,·,·
CC(=O)Nc1cccc(NC(=O)c2ccc3c(c2)CCN3S(=O)(=O)c2ccccc2)c1,?,-13,?,?
O=C1C[C@H](S(=O)(=O)c2ccccc2)[C@@H](/C=C/c2ccccc2)N1Cc1ccccc1,·,-4,·,·
CC(C)n1c(=S)[nH]c2cc(Cl)ccc21,3%,-72*,?,?
SMILES,HCV inh,HCMV inh,Pf growth 96h,Pf growth 48h
COCC(C)NC(=O)Cc1ccc(F)cc1 (configuration not stated),16%,-5,9.3µM*,-15%
Cc1noc(N)c1C(=O)Nc1ccc(F)cc1,4%,-27,2.1µM*,-9%
COc1cc(OC)c(NC(=O)c2cc(C(C)=O)n3ccccc23)cc1Cl,·,19,·,·
CC(C)(C)c1ccc(C(=O)NCC(c2cccs2)S(=O)(=O)c2cccs2)cc1 (configuration not stated),·,-34,·,·
Cc1ccc(N(C(=O)c2csnn2)C(C(=O)NC(C)(C)C)c2ccncc2)cc1 (configuration not stated),8%,23,0%,-2%
O=C(CC1(O)C(=O)Nc2ccccc21)c1cccc(-n2cccc2)c1 (configuration not stated),4%,-31,31%,11%
CC1CCCCN1C(=S)NC(=O)c1cc(Br)ccc1Cl (configuration not stated),6%,-24,13µM*,?
COc1ccccc1NC(=O)Nc1nc(CC(=O)Nc2ccc(OC)c(OC)c2)cs1,?,-22,5.2µM*,?
CCCCn1c(N)c(N(CCC(C)C)C(=O)CSc2nc3ccccc3n2C)c(=O)[nH]c1=O,10µM*,-18,·,·
O=C(Nc1cccc2ccccc12)/C(=C/c1ccc([N+](=O)[O-])cc1)NC(=O)c1ccccc1,?,30,9.3µM*,?
CC12CCC(=O)N1C(C(=O)Nc1ccc(F)c(Cl)c1)CS2 (configuration not stated),-27%,-6,22%,-18%
CCCCC(O)(c1ccc(F)cc1)C(CN1CCOCC1)c1ccc(Cl)cc1 (configuration not stated),?,-32,43%,1.9µM*
CCOC(=O)CSc1nc2c([nH]c3ccccc32)c(=O)n1-c1ccc(OCC)cc1,·,17,·,·
O=C(N/N=C/c1cccc([N+](=O)[O-])c1)c1cccc2cc[nH]c12,1%,52,-1%,48%
N#Cc1cc2cc3c(cc2nc1SCC(=O)N1CCOCC1)OCCO3,4%,-61*,10%,0%
CCOc1ccc(N2C(=O)CC(N(CCc3ccc(S(N)(=O)=O)cc3)C(C)=O)C2=O)cc1 (configuration not stated),34%,0,8%,3.7µM*
Cn1c(=O)c2cc(C(=O)NC3CCCCCC3)sc2c2ccccc21,·,-81*,·,·
O=C(O)c1ccc2c(c1)C(=O)N([C@H](Cc1ccccc1)C(=O)O)C2=O,·,·,13%,6%
CCOC(=O)NNC(=O)CCn1c2c(c3ccccc31)CCCC2,?,-89*,-25%,?
O=C(NC(NC(=S)Nc1ccc(Cl)cc1)C(Cl)(Cl)Cl)c1ccco1 (configuration not stated),-30%,-36,21%,10µM*
O=C(Nc1ccc(O)c(-c2nc3ccccc3o2)c1)C1(c2ccc([N+](=O)[O-])cc2)CCCC1,2%,-17,?,7.4µM*
N#Cc1c(-c2ccccc2)c(C#N)c2nc3ccccc3n2c1N,?,-3,78%,3%
O=C(c1ccccc1F)N1CCN(S(=O)(=O)c2ccc3c(c2)OCCO3)CC1,-23%,13,9.3µM*,·
Cc1cc(C)c(C(=O)/C=C/c2cccs2)c(=O)[nH]1,-14%,-64*,?,-9%
N=C1SC(c2ccccc2)C(=O)N1c1ncc(Cc2ccccc2)s1 (configuration not stated),9%,-13,?,?
O=C(Nc1ccccc1NC(=O)NC1CCCCC1)NC1CCCCC1,13µM*,-106*,·,32%
O=c1nc(N2CCCC2)nc(Nc2ccccc2)[nH]1,3%,?,15µM*,0%
Cn1c(C(=O)N2CCCC(C(=O)NCc3cccs3)C2)cc2sccc21 (configuration not stated),-16%,15,·,·
CCSc1nc(N2CCOCC2)c2c(c1C#N)CCCC2,-20%,-40,-29%,-6%
C=CCNC(=O)c1onc(CSc2ccc(F)c(F)c2)c1C(=O)NCC=C,-26%,-66*,·,·
